Screening results as filed in PubChem BioAssay.
A1 inh: inhibitors of the anti-apoptotic protein A1, read as caspase activation; MEF A1-2A-BIM cells, Caspase-Glo 3/7 luminescence, 3 h; percent of clofoctol response, vehicle zero; caspase activation, % (no concentration beside the values); 0.066% of 330,000 active; AID 2462;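 active = over half of replicate activation scores above 10%, or exactly half above 10 with the replicate mean above 10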
Mdm2-MdmX inh: disrupts the human Mdm2-MdmX interaction; AID 485346; 3% of 330,000 active; SaOS-2 split-luciferase Mdm2/MdmX complementation, luminescence; inhibition, % at 8 µM; O15151+Q00987;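 active = inhibition of at least 50% at 8 µM in the primary screen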
Target sequence (O15151 whole entry, looked up): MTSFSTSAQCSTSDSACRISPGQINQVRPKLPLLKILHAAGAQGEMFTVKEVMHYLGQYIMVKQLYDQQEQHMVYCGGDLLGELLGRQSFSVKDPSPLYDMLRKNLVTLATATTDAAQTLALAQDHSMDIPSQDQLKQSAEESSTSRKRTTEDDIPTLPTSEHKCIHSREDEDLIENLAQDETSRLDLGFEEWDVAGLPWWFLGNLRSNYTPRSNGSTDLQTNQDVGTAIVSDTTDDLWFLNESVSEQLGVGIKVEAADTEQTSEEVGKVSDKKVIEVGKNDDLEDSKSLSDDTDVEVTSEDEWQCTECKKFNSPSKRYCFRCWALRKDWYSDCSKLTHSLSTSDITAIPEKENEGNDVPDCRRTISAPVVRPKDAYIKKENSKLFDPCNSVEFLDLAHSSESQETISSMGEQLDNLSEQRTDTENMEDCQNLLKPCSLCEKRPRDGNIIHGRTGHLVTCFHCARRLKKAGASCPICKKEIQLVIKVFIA
Target sequence (Q00987 whole entry, looked up): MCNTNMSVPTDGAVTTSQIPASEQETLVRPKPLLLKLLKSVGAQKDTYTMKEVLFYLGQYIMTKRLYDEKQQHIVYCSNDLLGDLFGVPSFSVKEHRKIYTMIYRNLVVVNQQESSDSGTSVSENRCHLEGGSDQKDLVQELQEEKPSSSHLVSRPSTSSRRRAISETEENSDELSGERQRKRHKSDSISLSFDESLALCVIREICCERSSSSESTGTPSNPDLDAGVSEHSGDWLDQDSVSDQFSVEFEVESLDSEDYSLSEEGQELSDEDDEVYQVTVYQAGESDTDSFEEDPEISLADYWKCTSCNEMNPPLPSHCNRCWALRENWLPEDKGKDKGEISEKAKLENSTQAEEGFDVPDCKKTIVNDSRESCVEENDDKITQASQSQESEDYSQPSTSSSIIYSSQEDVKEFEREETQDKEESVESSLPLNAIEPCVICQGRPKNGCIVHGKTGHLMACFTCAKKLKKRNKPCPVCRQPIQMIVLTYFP
697 NFkB inh: inhibitors of the PMA/ionomycin-induced NF-kB reporter in 697 B cells; 697 B-cell NF-kB luciferase reporter, 16 h; inhibition, % at 4 µM; 0.33% of 330,000 active; in the data active = inhibition above about 35%
NTR1 agonist: agonists of human neurotensin receptor NTR1. 0.17% of 330,000 active. NTR1-U2OS beta-arrestin-GFP spot imaging, agonist mode. activation, % at 20 µM. P30989. AID 493036;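 active = activation at or above 40% of the spot to cytoplasm intensity ratio, with at least 20 cells analyzed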;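 note: 0% = DMSO without peptide and 100% = 100 nM NTR1 peptide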
Jurkat NFkB inh: inhibitors of the PMA/ionomycin-induced NF-kB reporter in Jurkat cells. PMA/ionomycin-induced NF-kB luciferase reporter, luminescence. inhibition, % at 4 µM. 0.53% of 330,000 active. AID 435003; in the data active = inhibition above about 50%
Beta cell apopt: blocks beta cell apoptosis; INS-1E cytokine-induced death, ATP luminescence, 48 h; percent of positive-control rescue, neutral wells zero; protection from apoptosis, % (concentration not given with the values); 0.8% of 300,000 active;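 active = Every replicate reaches about 75%, or at least half do and their mean reaches it too, limit read from the data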;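 note: 0% = cytokine-treated negative control wells and 100% = positive control rescue; higher means more ATP so stronger rescue from cytokine killing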
Mdm2-MdmX conf: confirmation of human Mdm2/MdmX interaction inhibitors; inhibition, % at 8 µM; Mdm2-MdmX binding, luminescent assay; AID 489028; shares compounds with Mdm2-MdmX inh; 55% of 10,000 active; in the data active = inhibition above about 40%
Full FLuc ctr: full-length luciferase inhibition in Mdm2/MdmX counter-screen | shares compounds with Mdm2-MdmX inh | 77% of 6,200 active | AID 504607 | inhibition, % at 8 µM | SaOS-2 full-length luciferase counterscreen, luminescence;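 active = mean inhibition at 8 µM reaching about 37%, which flags the compound as non-specific, limit read from the data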;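 note: p53-null SaOS-2 cells with luciferase driven by a doxycycline-inducible promoter; compound on cells about two nights before reading with doxycycline added after day one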
The depositor's hits bear a star; . = no result given. A selection: hits, their analogues and other compounds. The true share with any hit is near 3.8%.

SMILES	A1 inh	Mdm2-MdmX inh	697 NFkB inh	NTR1 agonist	Jurkat NFkB inh	Beta cell apopt	Mdm2-MdmX conf	Full FLuc ctr
Cc1ccc2oc(-c3cccc(NC(=O)Cn4cnc5c(=O)n(C)c(=O)n(C)c54)c3)nc2c1	0	-28	-50	21	-40	8	.	.
CCOC(=O)c1sc(NC(=O)c2cc(-c3ccccc3)nc3ccccc23)c(C#N)c1C	1	94*	-16	8	-16	45	91*	47*
Cc1cc(C)nc(CCNC(=O)c2cc(COc3ccccc3)on2)n1	0	-14	-14	1	-23	-6	.	.
COC(=O)C1=C(Nc2ccc(C)cc2)C=C(C)C(C(=O)OC)C1c1cccc(OC)c1 (centres undefined)	0	53*	-16	2	21	11	57*	62*
Cc1cccc(CNc2ncnc3ccc(-c4ccc5c(c4)OCO5)cc23)c1	1	12	-8	6	1	27	.	.
Cc1cccc(Oc2sc(C(=O)c3ccccc3)c(N)c2C#N)c1C	0	16	-3	18	-3	-4	.	.
Cc1cc2oc(=O)c(CC(=O)NCCCO)c(C)c2c2occ(C(C)(C)C)c12	1	23	-30	7	-15	-9	.	.
CC(C)(C)n1nnnc1C(c1ccccn1)N(Cc1ccccc1)Cc1ccc(Cl)cc1 (centres undefined)	1	60*	-16	1	-16	.	8	.
Brc1ccc2c(c1)C(c1ccc(N3CCOCC3)cc1)=NNC(c1cccs1)=N2	-1	59*	5	8	26	1	-5	.
C=C[C@H](CC(C)C)N(Cc1ccccc1)S(=O)(=O)N(Cc1ccc(OC)cc1)[C@H](C=C)CC(C)C	2	58*	-5	1	-6	115*	0	.
N#C/C(=C/c1ccc(F)cc1)c1nnc(NC(=O)c2ccccc2)s1	0	74*	-12	2	-6	2	21	.
CCOc1ccccc1C(=O)NCC(=O)NCC(c1ccc(OC)cc1)N1CCOCC1 (centres undefined)	0	-12	-24	1	-2	-1	.	.
CC(C(=O)NCc1ccccc1)N(Cc1ccccc1Cl)C(=O)c1snc(C(N)=O)c1N (centres undefined)	0	10	5	1	10	-8	.	.
Cc1c(Cc2ccccc2)c(=O)oc2cc(OCC(=O)N3CCC(C(N)=O)CC3)ccc12	0	-10	13	0	-6	-8	.	.
CC1CCCC(NC(=O)CSc2n[nH]c(=O)n2Cc2ccccc2)C1C (centres undefined)	0	7	2	3	0	4	.	.
COc1cccc(/C=C/C(=O)c2ccc(NS(=O)(=O)c3ccc(C)cc3)cc2)c1	0	71*	3	11	5	4	15	.
Cc1nn(C2CCS(=O)(=O)C2)c2nc(C3CC3)cc(C(=O)Nc3ccc(C(N)=O)cc3)c12 (centres undefined)	.	17	0	-2	1	.	.	.
c1cc(SC2CCCCC2)cc(-c2nc3cnccn3c2NC2CCCCC2)c1	1	89*	-34	31	1	-2	29	.
CC(=O)Nc1nc(-c2ccc3c(c2)CCN3C(=O)C2CC2)c(C)s1	0	95*	-27	0	-19	9	93*	51*
Cc1ccc(C)c(Cn2nnc3c(=O)[nH]c(C4CCN(C(=O)c5ccco5)CC4)nc32)c1	1	-1	-30	3	-6	2	.	.
CCN(CC)CCN(C(=O)Cn1nnc(-c2ccc(OC)c(OC)c2)n1)C(C(=O)NC1CCCC1)c1ccc(F)cc1 (centres undefined)	0	75*	2	0	8	3	25	.
COc1ccc(Cl)cc1NC(=O)c1nnn(CC(=O)Nc2ccc3c(c2)OCO3)c1N	1	93*	-15	1	9	.	53*	17
COc1ccccc1N=c1oc2c(OC)cccc2cc1C(=O)NCc1ccco1	0	51*	-4	10	-5	-1	3	.
Cn1nc(C(=O)Nc2cccc(S(=O)(=O)N3CCCC3)c2)c2ccccc2c1=O	1	54*	-7	2	-2	-8	2	.
CCN(C[C@H]1N[C@@](CC)(C(=O)OC)[C@H]2C(=O)N(Cc3ccccc3)C(=O)[C@@H]12)C(=O)Nc1ccc(C)cc1	.	19	-3	1	-1	.	.	.
SMILES	A1 inh	Mdm2-MdmX inh	697 NFkB inh	NTR1 agonist	Jurkat NFkB inh	Beta cell apopt	Mdm2-MdmX conf	Full FLuc ctr
Cc1ccc(S(=O)(=O)N2CCC(C(=O)N3CCc4ccccc43)CC2)cc1C	.	-27	-20	3	-7	.	.	.
O=C(/C=C/c1ccccc1[N+](=O)[O-])c1ccccc1Br	0	72*	-6	21	-9	-7	6	.
CN(C)CCCN1c2ccccc2Sc2ccc(Cl)cc21	-1	68*	11	4	-11	-2	13	.
COc1cccc(/C=C2\SC(=S)N(CCC(=O)N3CCCCC3)C2=O)c1	-1	86*	27	2	10	-83	53*	71*
Cc1ccc2nc(NC(=O)C3CCN(S(=O)(=O)c4cc([N+](=O)[O-])ccc4Cl)CC3)sc2c1	0	67*	-46	9	3	4	67*	47*
COc1ccc([N+](=O)[O-])cc1NCc1ccccc1C	1	17	-41	3	-26	-11	.	.
COc1ccc(S(=O)(=O)Nc2ccc(Cc3ccncc3)cc2)cc1OC	-1	11	-12	0	25	44	.	.
CCCN(CCC)CCCNC(=O)c1ccc2c(Cl)c3c(nc2c1)CCC3	1	9	-55	-1	-19	1	.	.
CN1CCN(C(c2ccc(Br)cc2)c2cc(Cl)c3cccnc3c2O)CC1 (centres undefined)	0	80*	-10	20	16	73	62*	48*
CCCCc1ccc(S(=O)(=O)N/N=C(/C)c2ccncc2)cc1	1	12	-33	0	18	31	.	.
COc1ccc(CNC(=O)CCc2ccc(S(=O)(=O)N3CCCCCC3)cc2)cc1OC	.	0	1	0	12	.	.	.
C/C(=N\NC(=O)c1ccc(NS(=O)(=O)c2cccs2)cc1)c1ccccn1	0	58*	14	0	12	86*	-6	.
CC1CCN(C(=O)c2[nH]cnc2C(=O)Nc2cccc(Cl)c2)CC1	2	-6	-15	5	5	-11	.	.
c1csc(CNc2ncnc3ccc(-c4ccoc4)cc23)c1	0	65*	-47	6	4	-35	66*	21
Cc1sc(N/N=C/c2ccco2)nc1-c1ccccc1	0	-38	-40	-1	-39	4	.	.
